Source: PubChem BioAssay
In the library only some 3% were active in any assay of this set; here they are far more common.
HIF-2a block = HIF-2a reporter inhibitors, primary screen, luminescence, 786-0 RCC cells; AID 624352, 2012; inhibition, % at 18.8 µM; 786-0 RCC cells HIF-2a reporter, luciferase luminescence, overnight; hit rate 0.72% among 360,000;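 active means inhibition of the luminescence signal of 40% or more relative to plate controls, in a single-dose primary screen at 18.75 µM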
Peg3 prom inh-1 = Peg3 promoter-driven luciferase inhibitors, primary screen, cell-based, HeLa, luciferase luminescence | AID 588405, 2011 | HeLa PEG-Prom luciferase reporter, overnight | hit rate 1.7% among 360,000 | inhibition, % at 20 µM;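 active means inhibition of at least 50% at 20 µM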
MITF TRPM1 inh = inhibitors of MITF-dependent TRPM1 promoter reporter, primary screen, cell-based, SK-MEL-5, single point, luciferase; SK-MEL-5 TRPM1 promoter luciferase, 24 h; inhibition, % at 12.5 µM; hit rate 0.83% among 330,000;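 active means mean inhibition across replicates of 60% or more, whatever share of single replicates reaches that level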
KKLEB tox = cytotoxicity in KKLEB CF airway cells, primary screen, cytotoxicity control for CF NF-kB inhibitor project, cell-based, uHTS, fluorescence assay plates. KKLEB CF airway cells viability, ATPlite luminescence, overnight; stronger effect = lower value; cells stimulated with P. aeruginosa culture filtrate. activity change (cytotoxicity), % at 5 µM. hit rate 0.36% among 360,000. AID 602141, 2011;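 active means corrected activity change at or below -50% at 5 µM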
CF NFkB block = inhibitors of PAF-induced NF-kB signaling, primary screen, cell-based, GFP fluorescence, uHTS. KKLEB NF-kB-GFP reporter, GFP fluorescence overnight. inhibition, % at 5 µM. hit rate 0.86% among 360,000. AID 588850, 2011;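 active means at least 50% inhibition at 5 µM, scaled per plate between neutral and stimulator controls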;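 further: PAF is a Pseudomonas aeruginosa culture filtrate used as stimulus; plate controls were PAF-stimulated DMSO wells for no effect and unstimulated DMSO wells for full effect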
ABHD5-PLIN5 inh = ABHD5-PLIN5 interaction inhibitors, primary screen, cell lysate, split luciferase complementation, luminescence | AID 602281, 2012 | Split G. princeps luciferase complementation, 4 h | hit rate 0.78% among 360,000 | Perilipin-5 (Homo sapiens) + 1-acylglycerol-3-phosphate O-acyltransferase ABHD5 (Homo … | inhibition, % at 4 µM;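 active means inhibition above the mean inhibition across every tested compound plus 3 SD, cut at about 22% in these data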;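 further: 0% = DMSO only wells and the 100% control is not disclosed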
Target sequence (Q00G26 whole entry, looked up): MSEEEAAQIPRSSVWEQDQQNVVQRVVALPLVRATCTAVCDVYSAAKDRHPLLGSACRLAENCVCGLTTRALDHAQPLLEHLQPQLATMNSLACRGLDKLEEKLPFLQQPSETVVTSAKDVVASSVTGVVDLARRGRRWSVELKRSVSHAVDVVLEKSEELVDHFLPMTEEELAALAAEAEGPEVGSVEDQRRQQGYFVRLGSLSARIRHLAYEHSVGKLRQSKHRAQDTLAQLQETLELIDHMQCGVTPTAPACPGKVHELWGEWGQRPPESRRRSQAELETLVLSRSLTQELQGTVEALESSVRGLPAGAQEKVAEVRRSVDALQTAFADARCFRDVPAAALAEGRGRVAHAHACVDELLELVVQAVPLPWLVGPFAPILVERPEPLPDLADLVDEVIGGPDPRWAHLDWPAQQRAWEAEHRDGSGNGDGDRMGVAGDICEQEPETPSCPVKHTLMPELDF
Target sequence (Q8WTS1 whole entry, looked up): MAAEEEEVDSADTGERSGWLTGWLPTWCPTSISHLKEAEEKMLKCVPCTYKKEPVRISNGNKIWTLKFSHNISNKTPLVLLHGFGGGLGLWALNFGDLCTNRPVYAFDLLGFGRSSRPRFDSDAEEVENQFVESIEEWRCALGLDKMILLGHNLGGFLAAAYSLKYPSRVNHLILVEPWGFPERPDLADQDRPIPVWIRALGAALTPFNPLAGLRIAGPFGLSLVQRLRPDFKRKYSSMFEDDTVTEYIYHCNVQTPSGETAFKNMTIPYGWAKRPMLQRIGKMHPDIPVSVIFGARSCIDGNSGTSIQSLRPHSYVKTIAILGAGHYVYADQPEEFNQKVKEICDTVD
Peg3 prom inh-2 = Peg3 promoter reporter inhibitors, retest, confirmation, cell-based, HeLa, luciferase reporter, single concentration. shares compounds with Peg3 prom inh-1. HeLa PEG-Prom luciferase reporter, luminescence, overnight. inhibition, % at 20 µM. hit rate 84% among 1,300. AID 602417, 2012;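 active means at 20 µM dose, 40% or more inhibition averaged across four replicates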
CF NFkB inh conf = inhibitors of PAF-induced NF-kB signaling, retest, confirmation, cell-based, GFP fluorescence, single concentration | hit rate 64% among 1,300 | shares compounds with CF NFkB block | KKLEB CF airway cells, overnight | inhibition, % at 5 µM; in the data active means inhibition above about 40%;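 further: stimulus PAF is a Pseudomonas aeruginosa filtrate and not platelet activating factor; plate controls were DMSO wells with stimulus for no effect and unstimulated DMSO wells for full effect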
* hit, by the source's call; . = no result shown.

SMILES | HIF-2a block | Peg3 prom inh-1 | MITF TRPM1 inh | KKLEB tox | CF NFkB block | ABHD5-PLIN5 inh | Peg3 prom inh-2 | others
CN1C/C(=C/c2ccccc2[N+](=O)[O-])C(=O)/C(=C\c2ccccc2[N+](=O)[O-])C1 | 2 | 96* | 62* | 3 | -14 | -4 | 100*
C=CCCc1ccc(C#N)c(SCc2c(C(=O)OCC)c3cc(OC(C)=O)c(Br)cc3n2C)n1 | 6 | 27 | 25 | 5 | 6 | 1 | .
COc1cccc(NC(=O)CN(C)C(=O)c2cc(-c3ccc(F)cc3)nc3ccccc23)c1 | -8 | 63* | -20 | -19 | 1 | 3 | 73*
CC1CCCC(C)N1C(=C(Cl)Cl)C(=C1SCCS1)[N+](=O)[O-] (stereo not given) | 30 | 71* | -20 | -28 | 26 | -6 | 59*
CCc1ccc2c(c1)Sc1ccccc1CC2N1CCN(C)CC1 (stereo not given) | 9 | 55* | 10 | -16 | 10 | 12 | 77*
CCCC(=O)OCC(=O)c1[nH]c(C)c(C(C)=O)c1C | 1 | -8 | -5 | 3 | -3 | 6 | .
CCn1cc(C(=O)NCc2ccco2)c(=O)c2cc(S(=O)(=O)N3CC(C)CC(C)C3)ccc21 (stereo not given) | 30 | 58* | 16 | 6 | -1 | 3 | 61*
CCCCc1ccc(/C(C)=N/NC(=O)C2CCCC2)cc1 | -16 | -35 | 2 | -6 | 15 | 3 | .
O=C(O)CNC(=O)c1ccc(OC(F)F)cc1 | 9 | -1 | 9 | -6 | 17 | 10 | .
Cc1cc2cc(CCNC(=O)C(=O)c3c[nH]c4ccccc34)c(=O)[nH]c2cc1C | 13 | 59* | 12 | 0 | 59* | 8 | 59* | CF NFkB inh conf=52*
O=C(O)c1ccc([N+](=O)[O-])c(CS(=O)(=O)c2ccc(Cl)cc2)c1 | 9 | 19 | 19 | 9 | 2 | 6 | .
Cc1ccc(-c2nnc(-c3ccc(NC(=O)Cc4cccs4)cc3)o2)cc1 | -20 | 55* | 41 | -77* | 71* | 0 | 17
CC(O)(Cc1ccccn1)Cc1ccccn1 | 2 | 10 | -10 | -1 | -3 | 5 | .
CCCn1nc(C(=O)Nc2nc(-c3ccccn3)cs2)c2ccccc2c1=O | -6 | 70* | 44 | 1 | -20 | 8 | 62*
CCN(CC)CCn1c2ccccc2c2cnc(N)c(C#N)c21 | 36 | 91* | 55 | -4 | 27 | 3 | 94*
O=C(CC(Nc1ccccc1)c1ccc(F)cc1)c1ccccc1 (stereo not given) | -51 | -68 | -28 | 0 | 9 | -4 | .
CCC(C)n1cnc2c(c1=O)c1nc3ccccc3nc1n2-c1ccc2c(c1)OCCO2 (stereo not given) | -7 | 56* | -8 | -17 | 9 | -4 | 18
O=C(Nc1ccc(-c2nc3ncccc3o2)cc1)c1ccc([N+](=O)[O-])o1 | -2 | 100* | 77* | -44 | 86* | -2 | 33 | CF NFkB inh conf=-121
COc1ccc(Nc2nc(-c3ccccc3)nc3ccccc23)cc1S(=O)(=O)N1CCOCC1 | -57 | 62* | 6 | -24 | 89* | 1 | 59* | CF NFkB inh conf=75*
CC(=O)Nc1sc(C)c(C)c1C(=O)OCC(=O)N(CC(C)C)c1c(N)n(Cc2ccccc2)c(=O)[nH]c1=O | 18 | 101* | 103* | -96* | 83* | -8 | 55*
Cc1cc(C(=O)Nc2nc(-c3ccccn3)cs2)ccc1[N+](=O)[O-] | -116 | -3 | 7 | 7 | 14 | -2 | .
CC(C)c1ccc(N(C(=O)c2snc(C(N)=O)c2N)C(C(=O)NC2CCCC2)c2ccncc2)cc1 (stereo not given) | -100 | -18 | -9 | -10 | 2 | -3 | .
COc1cc2c(c(OC)c1OC)-c1ccc(OC)c(=O)cc1[C@@H](NC(C)=O)CC2 | 12 | -19 | 40 | 16 | 42 | -2 | .
CCc1nccn1C(=O)c1cnn2c(C(F)F)cc(-c3ccc(C)cc3)nc12 | 30 | 61* | 47 | -44 | 68* | 4 | 93* | CF NFkB inh conf=91*
Cc1nc(SCC(=O)Nc2ccc(S(=O)(=O)N3CCOCC3)cc2)c2c(C)c(C)sc2n1 | -4 | 70* | 29 | -26 | 37 | -2 | 40
SMILES | HIF-2a block | Peg3 prom inh-1 | MITF TRPM1 inh | KKLEB tox | CF NFkB block | ABHD5-PLIN5 inh | Peg3 prom inh-2 | others
Cc1cc(C)c(S(=O)(=O)Nc2nnc(C(C)C)s2)c(C)c1 | 7 | -6 | 12 | 10 | 6 | -7 | .
Cc1ccccc1NNC(=O)C(=O)NNc1ccccc1C | 9 | 7 | 9 | 16 | -23 | 2 | .
COc1cc(C(CC(=O)N2CCCC2)c2c(OC)cc(OC)c3c(-c4ccccc4)cc(=O)oc23)cc(OC)c1OC (stereo not given) | 10 | 1 | -2 | -18 | -5 | 3 | .
Oc1[nH]c2ccc(Br)cc2c1N=NC(=S)Nc1ccc(F)cc1 | 22 | 65* | 27 | 14 | -3 | -6 | 67*
COc1ccccc1N1CCN(C(=O)NC23CC4CC(CC(C4)C2)C3)CC1 | 23 | -5 | 6 | 4 | -4 | -3 | .
Cc1cccc(CSc2nc3nc(C)cc(C)n3n2)c1 | -83 | -45 | -18 | -4 | -13 | 4 | .
CN(C)c1ccc(C(C(=O)NCc2ccccc2)N(Cc2ccco2)C(=O)c2snc(C(N)=O)c2N)cc1 (stereo not given) | -1 | 61* | 15 | -42 | 99* | -2 | 45* | CF NFkB inh conf=89*
COc1ccc(OC)c(NC(=O)c2cc(OC(C)=O)cc(C(=O)Nc3cc(OC)ccc3OC)c2)c1 | -28 | 21 | 3 | -15 | -16 | 3 | .
Cc1cc(-n2c(SCC(=O)Nc3ccc(F)c(F)c3)nc3n[nH]c(C)c3c2=N)ccc1Cl | 7 | 84* | 46 | -7 | 7 | 2 | 59*
Cc1ccc2nc(SC(C(=O)c3ccccc3)c3ccccc3)nc(C)c2c1 (stereo not given) | 17 | 6 | -4 | 5 | 17 | 2 | .
